# Assay outcomes deposited in PubChem by National Center for Advancing Translational Sciences (NCATS).
# HCV inhibitor: qHTS Assay for Inhibitors of Hepatitis C Virus (HCV); actives 3.4% (n = 340,000); Huh7.5.1 HCVcc-Cre infection, luciferase reporter, 44 h; Potency, µM (titrated, usually from 41.8 µM), for the others: at the top dose activity change, negative = inhibition, hits mostly inhibitors; further: on the % scale 0 is the no-effect control and ±100 the full control effect
#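 Infectious HCVcc-Cre (~0.5 moi) was added to cells just after compound, with cells seeded 4 h earlier at 1,000 per well. Luciferase activity after 44 h culture reported infection; substrate was incubated 15 min at room temperature before reading.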
# Marburg entry inh: qHTS for inhibitors of binding or entry into cells for Marburg Virus; Marburg virus pseudotyped entry inhibition, cell reporter; Potency, µM (doses to about 37.8 µM), without a hit: top-dose activity change, negative = inhibition, actives largely listed as inhibitors; actives 1.8% (n = 300,000); AID 540276, 2011; calls by dose curve; tested in HEK293 cells; further: on the % scale 0 is the no-effect control and ±100 the full control effect
# Vaccinia Venus: qHTS for Stage-Specific Inhibitors of Vaccinia Orthopoxvirus: Venus Reporter Primary qHTS; Vaccinia virus Venus reporter expression, fluorescence; actives 0.46% (n = 330,000); Potency, µM (doses to about 36.5 µM), for the others: at the highest dose activity change, negative = inhibition, usual class: inhibitors; calls by dose curve; tested in A549 cells; further: on the % scale 0 is the no-effect control and ±100 the full control effect; nearly all actives have a fitted effect of over 30% in size
# LASV entry inh: qHTS for Inhibitors of binding or entry into cells for Lassa Virus; Lassa virus pseudotype entry inhibition, cell reporter; actives 1.2% (n = 300,000); Potency, µM (top dose mostly 37.9 µM), for the others: at the top dose activity change, negative = inhibition, actives largely listed as inhibitors; calls by dose curve; tested in HEK293 cells; further: on the % scale 0 is the no-effect control and ±100 the full control effect; nearly all actives have a fitted effect of over 50% in size
# VACV mCherry inh: qHTS for Stage-Specific Inhibitors of Vaccinia Orthopoxvirus: mCherry Reporter Primary qHTS. Potency, µM (highest dose often 36.5 µM), for inactives: at the top dose activity change, negative = inhibition, actives largely listed as inhibitors. Vaccinia virus mCherry reporter infection, fluorescence. actives 0.63% (n = 310,000). AID 720579, 2013; calls by dose curve; tested in A549 cells; further: on the % scale 0 is the no-effect control and ±100 the full control effect; nearly all actives have a fitted effect of over 35% in size
# FMDV antiviral: High Throughput Screening for Foot and Mouth Disease Virus Antivirals. actives 1.2% (n = 410,000). FMDV antiviral cell-based qHTS. Potency, µM (titrated, usually from 57.9 µM), without a hit: at the top dose activity change, negative = inhibition, usual class: inhibitors; calls by dose curve; tested in HEK293T cells; further: read-out not given here; on the % scale 0 is the no-effect control and ±100 the full control effect; nearly all actives have a fitted effect of over 45% in size
# HCV inh confirm: qHTS Assay for Inhibitors of Hepatitis C Virus (HCV): Confirmation Assay for Cherry-picked Compounds. actives 78% (n = 640). AID 720575, 2013. Potency, µM (series often up to 41.8 µM), for inactives: top-dose activity, negative = inhibition, most hits filed as inhibitors. HCVcc-Cre infectious virus cell assay, luciferase, inhibition. shares compounds with HCV inhibitor; further: nearly all actives have a fitted effect of over 80% in size
# HCV host tox: qHTS Assay for Inhibitors of Hepatitis C Virus (HCV): Cytotoxicity Counterscreen for Cherry-picked Compounds; shares compounds with HCV inhibitor; HCV host cell line cytotoxicity counterscreen; Potency, µM (highest dose often 41.8 µM), for inactives: top-dose activity change, negative = cytotoxicity, hits mostly inhibitors; actives 22% (n = 640);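 further: 44 h compound exposure; on the % scale 0 is the no-effect control and ±100 the full control effect; nearly all actives have a fitted effect of over 55% in size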
# The depositor's hits bear a star; i = inactive; ? = inconclusive; · = no result given; [ ] = dose if it differs, or a comment. In the library only some 5.3% were active in any assay of this set; here they are far more common. Unless noted, the call rests on the fitted dose curve; in most records, active means well fitted curve in the direction sought with a large enough effect; inconclusive means small, poorly fitted or top-dose-only effect, or another doubt; inactive means no such curve, though single readings can be large; an effect the other way counts as inactive or inconclusive. Potency means the concentration at half of the fitted maximal effect.
SMILES,HCV inhibitor,Marburg entry inh,Vaccinia Venus,LASV entry inh,VACV mCherry inh,FMDV antiviral,HCV inh confirm,HCV host tox
COc1ccc(C2CC(c3cccs3)=Nc3ccccc3S2)cc1 (centres undefined),?,·,·,·,·,20%,?,16%
Cc1cc(C(=O)N/N=C/c2ccc(O)c(O)c2O)c(C)n1-c1ccccc1,5.6µM*,?,-5%,?,-24%,-7%,13µM*,?
COCC(C)n1c(SCC(=O)N2CCc3ccccc3C2)nc2ccccc2c1=O (centres undefined),?,?,-18%,?,?,0%,20µM*,-3%
Oc1cc(O)cc(-c2cc3ccc(O)cc3o2)c1,-8%,·,-7%,·,-8%,-21%,·,·
CSc1ccc(NC(=O)Nc2cccn(Cc3ccccc3F)c2=O)cc1,3.5µM*,·,?,·,?,-14%,8.9µM*,-74%
Clc1ccc(-n2cccc2CN2CCc3nnc(Cc4ccccc4)n3CC2)nc1,·,·,-11%,·,i,-13%,·,·
COc1ccc(C(=O)C2CCN(C(=S)NCCc3ccc(OC)c(OC)c3)CC2)cc1,?,?,-27%,?,i,-24%,·,·
S=C(NCc1ccccc1)Nc1cccc2cnccc12,2µM*,?,-16%,·,-17%,?,7µM*,10µM*
CC(C)CN(C(=O)CCCOc1ccc(Cl)cc1Cl)c1c(N)n(Cc2ccccc2)c(=O)[nH]c1=O,?,?,-15%,?,-8%,-25%,11µM*,82%
COC(=O)C1=C(C(=O)OC)SC2(S1)C(C(=O)OC)=C(C(=O)OC)Sc1c2ssc1=O,?,?,7.1µM*,11µM*,7.1µM*,32µM*,10µM*,7.9µM*
COc1ccc(NC(=S)N2CCCC(c3nc4ccc(C)cc4[nH]3)C2)cc1 (centres undefined),5µM*,-22%,·,?,·,2%,0.035µM*,10%
COCCN(C(=O)Cc1cccs1)C(C(=O)NCc1ccc(OC)cc1)c1ccc(C)cc1 (centres undefined),?,?,-14%,?,-14%,·,·,·
Cc1sc2nc(SCC(=O)c3cccs3)n(Cc3ccco3)c(=O)c2c1C,2%,-13%,·,?,·,-11%,?,2.8µM*
CCS(=O)(=O)n1nc(-c2ccc(C)cc2)nc1N,-1%,9%[46.1 µM],1%,2%,-13%,31%,·,·
CCc1ccc(OCC(O)CN2CCC(CN3C(=O)c4cccc5cccc(c45)C3=O)CC2)cc1 (centres undefined),6.3µM*,?,-4%,?,-13%,-28%,7µM*,14µM*
O=C(COc1ccc(/C=N/NC(=O)c2cc3ccccc3o2)cc1Cl)Nc1ccccc1,5.6µM*,?,?,8.9µM*,?,-69%,7µM*,7µM*
Cc1oc(-c2ccc(C(=O)NCc3ccc(F)cc3)cc2)nc1CS(=O)c1ccccc1 (centres undefined),·,·,-21%,-1%[46.1 µM],-21%,?,·,·
O=c1c(CCc2ccccc2)nc2cnc(N3CCNCC3)nc2n1-c1ccccc1,·,·,·,·,·,0%,·,·
Cc1ccc(C(=O)c2c3ccc([N+](=O)[O-])cc3[n+]([O-])n2CCCN)cc1,7.9µM*,·,14µM*,·,?,7%,7µM*,51%
COc1cccc(/C=C/C(=O)OCC(=O)c2c[nH]c3ccccc23)c1,-20%,·,·,·,·,-8%,·,·
CCN(CC)c1ccc(/C=C/c2ccncc2)cc1,·,·,i,·,6%,·,·,·
